From PMC11006913

Target: T1, NKX2-6 (Homo sapiens, UniProt A6NCS4 118-204)
T1 sequence: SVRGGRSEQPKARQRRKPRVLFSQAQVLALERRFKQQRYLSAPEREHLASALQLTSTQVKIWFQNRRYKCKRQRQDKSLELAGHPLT
Test: PBM; 200 nM protein, PBS
Conditions: dsDNA, one strand shown

Row | Sequence | binding signal
1 | TCAACTCA | 11.4 upbm affinity estimate (log intensity, higher = more binding, comparable within an allelic series)
2 | ACTTACAT | 11.6 upbm affinity estimate (log intensity, higher = more binding, comparable within an allelic series)
3 | CCCGCGTC | 9.23 upbm affinity estimate (log intensity, higher = more binding, comparable within an allelic series)
4 | ATCCGCAG | 9.55 upbm affinity estimate (log intensity, higher = more binding, comparable within an allelic series)
5 | TAAGAAGA | 11.5 upbm affinity estimate (log intensity, higher = more binding, comparable within an allelic series)
6 | GGCGTTAC | 9.36 upbm affinity estimate (log intensity, higher = more binding, comparable within an allelic series)
7 | AGGGACGA | 9.37 upbm affinity estimate (log intensity, higher = more binding, comparable within an allelic series)
8 | CCGGGTCC | 9.7 upbm affinity estimate (log intensity, higher = more binding, comparable within an allelic series)
9 | GCAGTCCC | 9.36 upbm affinity estimate (log intensity, higher = more binding, comparable within an allelic series)
10 | CCACAGCG | 8.94 upbm affinity estimate (log intensity, higher = more binding, comparable within an allelic series)
11 | GCATCGGC | 9.23 upbm affinity estimate (log intensity, higher = more binding, comparable within an allelic series)
12 | CGCGGTCA | 9.54 upbm affinity estimate (log intensity, higher = more binding, comparable within an allelic series)
13 | CACCGTAG | 9.56 upbm affinity estimate (log intensity, higher = more binding, comparable within an allelic series)
14 | CACACGGA | 9.29 upbm affinity estimate (log intensity, higher = more binding, comparable within an allelic series)
15 | CAGACGGG | 9.56 upbm affinity estimate (log intensity, higher = more binding, comparable within an allelic series)
16 | GGAAAGTA | 11.2 upbm affinity estimate (log intensity, higher = more binding, comparable within an allelic series)
17 | CGGGATCC | 9.34 upbm affinity estimate (log intensity, higher = more binding, comparable within an allelic series)
18 | CTGTGGCC | 9.24 upbm affinity estimate (log intensity, higher = more binding, comparable within an allelic series)
19 | CAGGGACG | 9.36 upbm affinity estimate (log intensity, higher = more binding, comparable within an allelic series)
20 | ATCTTCAC | 11.1 upbm affinity estimate (log intensity, higher = more binding, comparable within an allelic series)

Row | Sequence | binding signal
21 | CAGTCTGC | 9.37 upbm affinity estimate (log intensity, higher = more binding, comparable within an allelic series)
22 | AAACACTA | 11.5 upbm affinity estimate (log intensity, higher = more binding, comparable within an allelic series)
23 | ACTACTTA | 13.5 upbm affinity estimate (log intensity, higher = more binding, comparable within an allelic series)
24 | ACACGCGG | 9.54 upbm affinity estimate (log intensity, higher = more binding, comparable within an allelic series)
25 | AGTGGCTA | 11.9 upbm affinity estimate (log intensity, higher = more binding, comparable within an allelic series)
26 | CGGCGTGA | 9.3 upbm affinity estimate (log intensity, higher = more binding, comparable within an allelic series)
27 | CGTCCTGC | 9 upbm affinity estimate (log intensity, higher = more binding, comparable within an allelic series)
28 | GCGACAGC | 9.46 upbm affinity estimate (log intensity, higher = more binding, comparable within an allelic series)
29 | CGCTTAAG | 12.2 upbm affinity estimate (log intensity, higher = more binding, comparable within an allelic series)
30 | CATGTGGG | 9.41 upbm affinity estimate (log intensity, higher = more binding, comparable within an allelic series)
31 | AGCTGCAG | 9.32 upbm affinity estimate (log intensity, higher = more binding, comparable within an allelic series)
32 | ACTTGACT | 12.4 upbm affinity estimate (log intensity, higher = more binding, comparable within an allelic series)
33 | GGTGCGAC | 9.44 upbm affinity estimate (log intensity, higher = more binding, comparable within an allelic series)
34 | CCGTAGCA | 9.41 upbm affinity estimate (log intensity, higher = more binding, comparable within an allelic series)
35 | CCCAGCAG | 9.19 upbm affinity estimate (log intensity, higher = more binding, comparable within an allelic series)
36 | CGCTCGGC | 9.08 upbm affinity estimate (log intensity, higher = more binding, comparable within an allelic series)
37 | GCCGATCC | 9.45 upbm affinity estimate (log intensity, higher = more binding, comparable within an allelic series)
38 | ACACCCGT | 8.98 upbm affinity estimate (log intensity, higher = more binding, comparable within an allelic series)
39 | ACCGGGGG | 9.31 upbm affinity estimate (log intensity, higher = more binding, comparable within an allelic series)
40 | ACCGTTTG | 9.46 upbm affinity estimate (log intensity, higher = more binding, comparable within an allelic series)
